Reference: the supplement of paper PMC11732987, “Enantioselective OTUD7B fragment discovery through chemoproteomics screening and high-throughput optimisation” (Communications Chemistry, 2025)

How the values were obtained:
Assay in all cases: log2 ratio of Biotin-Ahx-Ub-VS probe labelling (fragment/DMSO); higher = less target engagement (more negative = stronger competition), active = hit call of the paper (q ≤ 0.05, log2 ratio ≤ -1)
Conditions in all cases: compound concentration: 200 uM; treatment time: 3 h
USP34 = USP34 (UniProt Q70CQ2)
USP34, sequence (Q70CQ2 whole entry, the tested form may be a part): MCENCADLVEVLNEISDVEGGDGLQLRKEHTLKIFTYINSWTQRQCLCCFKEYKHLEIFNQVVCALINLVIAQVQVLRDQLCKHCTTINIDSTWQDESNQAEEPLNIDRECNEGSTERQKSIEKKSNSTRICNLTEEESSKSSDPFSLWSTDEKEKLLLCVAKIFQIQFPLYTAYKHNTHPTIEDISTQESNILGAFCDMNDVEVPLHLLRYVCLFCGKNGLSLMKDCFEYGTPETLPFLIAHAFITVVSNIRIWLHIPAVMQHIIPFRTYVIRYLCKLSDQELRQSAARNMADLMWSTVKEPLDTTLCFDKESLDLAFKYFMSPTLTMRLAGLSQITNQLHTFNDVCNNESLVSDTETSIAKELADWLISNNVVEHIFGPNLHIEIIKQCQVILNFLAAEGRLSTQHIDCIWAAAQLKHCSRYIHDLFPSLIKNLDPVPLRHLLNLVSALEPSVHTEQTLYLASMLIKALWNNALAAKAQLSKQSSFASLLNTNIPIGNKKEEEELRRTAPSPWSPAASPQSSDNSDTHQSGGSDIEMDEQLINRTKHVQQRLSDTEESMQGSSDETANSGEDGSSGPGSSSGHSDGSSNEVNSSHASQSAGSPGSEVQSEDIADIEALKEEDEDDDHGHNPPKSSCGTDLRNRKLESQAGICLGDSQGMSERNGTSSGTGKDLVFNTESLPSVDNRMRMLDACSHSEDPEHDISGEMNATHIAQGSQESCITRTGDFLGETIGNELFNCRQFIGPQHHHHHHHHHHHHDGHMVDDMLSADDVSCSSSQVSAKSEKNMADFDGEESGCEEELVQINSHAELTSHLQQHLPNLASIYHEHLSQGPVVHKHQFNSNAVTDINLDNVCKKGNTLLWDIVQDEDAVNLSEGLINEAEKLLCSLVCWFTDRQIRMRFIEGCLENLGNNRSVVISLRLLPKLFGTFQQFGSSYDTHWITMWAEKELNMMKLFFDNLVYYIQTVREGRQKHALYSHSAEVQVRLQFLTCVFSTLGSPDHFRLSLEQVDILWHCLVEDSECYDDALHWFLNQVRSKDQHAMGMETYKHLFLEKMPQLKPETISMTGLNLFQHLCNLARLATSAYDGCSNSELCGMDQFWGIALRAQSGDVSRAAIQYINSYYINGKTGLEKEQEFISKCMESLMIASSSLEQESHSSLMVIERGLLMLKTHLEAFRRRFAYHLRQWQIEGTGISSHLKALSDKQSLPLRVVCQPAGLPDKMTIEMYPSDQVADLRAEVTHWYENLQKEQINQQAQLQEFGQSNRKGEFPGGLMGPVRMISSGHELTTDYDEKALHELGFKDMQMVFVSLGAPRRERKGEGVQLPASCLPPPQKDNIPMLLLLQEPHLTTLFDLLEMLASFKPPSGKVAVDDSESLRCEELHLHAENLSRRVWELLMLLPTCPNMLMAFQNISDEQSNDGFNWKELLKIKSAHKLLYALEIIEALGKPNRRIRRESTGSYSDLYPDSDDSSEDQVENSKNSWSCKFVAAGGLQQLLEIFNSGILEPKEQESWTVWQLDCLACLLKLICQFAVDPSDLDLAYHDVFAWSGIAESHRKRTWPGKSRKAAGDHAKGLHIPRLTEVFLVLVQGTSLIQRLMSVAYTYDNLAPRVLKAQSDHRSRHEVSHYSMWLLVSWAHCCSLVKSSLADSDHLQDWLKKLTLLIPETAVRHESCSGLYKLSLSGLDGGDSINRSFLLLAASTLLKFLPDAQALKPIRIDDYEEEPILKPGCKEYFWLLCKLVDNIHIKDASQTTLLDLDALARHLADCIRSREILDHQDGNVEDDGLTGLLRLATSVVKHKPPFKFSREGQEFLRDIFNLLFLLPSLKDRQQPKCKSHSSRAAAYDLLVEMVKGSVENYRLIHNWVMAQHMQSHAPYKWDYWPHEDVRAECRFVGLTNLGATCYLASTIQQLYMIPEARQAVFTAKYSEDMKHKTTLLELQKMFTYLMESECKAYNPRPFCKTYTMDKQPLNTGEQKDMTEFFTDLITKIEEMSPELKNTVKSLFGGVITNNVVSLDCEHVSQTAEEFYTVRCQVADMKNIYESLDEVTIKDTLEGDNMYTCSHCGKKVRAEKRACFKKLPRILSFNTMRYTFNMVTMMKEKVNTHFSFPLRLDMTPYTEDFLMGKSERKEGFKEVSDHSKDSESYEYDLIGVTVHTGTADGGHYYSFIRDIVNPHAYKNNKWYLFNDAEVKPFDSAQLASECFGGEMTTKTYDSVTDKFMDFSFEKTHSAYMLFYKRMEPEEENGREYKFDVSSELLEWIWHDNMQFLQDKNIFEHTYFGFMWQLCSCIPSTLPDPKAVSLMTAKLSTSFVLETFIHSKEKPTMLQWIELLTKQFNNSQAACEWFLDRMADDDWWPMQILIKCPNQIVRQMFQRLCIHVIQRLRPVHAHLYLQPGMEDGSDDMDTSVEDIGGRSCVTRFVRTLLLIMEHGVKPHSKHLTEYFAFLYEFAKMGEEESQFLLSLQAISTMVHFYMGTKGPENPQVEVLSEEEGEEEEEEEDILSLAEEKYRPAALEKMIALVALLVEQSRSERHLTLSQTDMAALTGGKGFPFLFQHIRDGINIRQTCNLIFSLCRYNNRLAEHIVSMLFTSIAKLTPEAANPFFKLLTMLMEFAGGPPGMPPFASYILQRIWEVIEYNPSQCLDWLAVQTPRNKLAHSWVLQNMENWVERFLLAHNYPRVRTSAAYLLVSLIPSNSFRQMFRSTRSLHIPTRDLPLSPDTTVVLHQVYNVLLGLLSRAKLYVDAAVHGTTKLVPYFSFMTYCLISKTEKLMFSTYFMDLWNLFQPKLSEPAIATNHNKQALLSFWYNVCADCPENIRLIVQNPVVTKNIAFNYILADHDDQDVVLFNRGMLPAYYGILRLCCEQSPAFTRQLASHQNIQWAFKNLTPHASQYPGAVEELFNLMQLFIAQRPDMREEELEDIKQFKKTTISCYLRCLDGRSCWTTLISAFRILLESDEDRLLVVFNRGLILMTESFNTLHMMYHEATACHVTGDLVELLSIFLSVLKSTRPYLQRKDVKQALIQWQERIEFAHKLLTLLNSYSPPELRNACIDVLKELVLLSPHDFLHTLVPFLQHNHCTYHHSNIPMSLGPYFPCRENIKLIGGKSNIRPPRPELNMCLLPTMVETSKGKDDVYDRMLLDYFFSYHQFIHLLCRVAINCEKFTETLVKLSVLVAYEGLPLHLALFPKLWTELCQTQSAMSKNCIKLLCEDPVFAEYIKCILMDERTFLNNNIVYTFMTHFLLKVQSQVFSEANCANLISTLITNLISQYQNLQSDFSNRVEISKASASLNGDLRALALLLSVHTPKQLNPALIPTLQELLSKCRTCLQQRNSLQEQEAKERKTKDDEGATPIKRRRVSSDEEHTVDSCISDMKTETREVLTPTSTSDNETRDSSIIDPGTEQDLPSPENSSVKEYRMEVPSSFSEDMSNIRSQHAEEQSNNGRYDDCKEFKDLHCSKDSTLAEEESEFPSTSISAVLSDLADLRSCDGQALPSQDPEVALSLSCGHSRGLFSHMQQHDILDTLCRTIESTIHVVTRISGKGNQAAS
Method in brief: (§1)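 Labelling with Biotin-Ahx-Ub-VS (0.5 µM final, 1 h) followed a 3 h triplicate treatment of HEK293T lysate (495 µg per sample, Tris/CHAPS/IGEPAL buffer with protease inhibitors) with fragment at 200 µM or vehicle. Labelled DUBs were NeutrAvidin-enriched, digested with LysC and trypsin, and run by diaPASEF LC-MS/MS. The values, average log2 fragment/vehicle ratios by unpaired t-test, come from global-median-normalised Spectronaut label-free quantities. Proteins with ≥2 unique peptides were used.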

USP36 = biological target: T1, USP36 (UniProt Q9P275)
T1 sequence (whole entry): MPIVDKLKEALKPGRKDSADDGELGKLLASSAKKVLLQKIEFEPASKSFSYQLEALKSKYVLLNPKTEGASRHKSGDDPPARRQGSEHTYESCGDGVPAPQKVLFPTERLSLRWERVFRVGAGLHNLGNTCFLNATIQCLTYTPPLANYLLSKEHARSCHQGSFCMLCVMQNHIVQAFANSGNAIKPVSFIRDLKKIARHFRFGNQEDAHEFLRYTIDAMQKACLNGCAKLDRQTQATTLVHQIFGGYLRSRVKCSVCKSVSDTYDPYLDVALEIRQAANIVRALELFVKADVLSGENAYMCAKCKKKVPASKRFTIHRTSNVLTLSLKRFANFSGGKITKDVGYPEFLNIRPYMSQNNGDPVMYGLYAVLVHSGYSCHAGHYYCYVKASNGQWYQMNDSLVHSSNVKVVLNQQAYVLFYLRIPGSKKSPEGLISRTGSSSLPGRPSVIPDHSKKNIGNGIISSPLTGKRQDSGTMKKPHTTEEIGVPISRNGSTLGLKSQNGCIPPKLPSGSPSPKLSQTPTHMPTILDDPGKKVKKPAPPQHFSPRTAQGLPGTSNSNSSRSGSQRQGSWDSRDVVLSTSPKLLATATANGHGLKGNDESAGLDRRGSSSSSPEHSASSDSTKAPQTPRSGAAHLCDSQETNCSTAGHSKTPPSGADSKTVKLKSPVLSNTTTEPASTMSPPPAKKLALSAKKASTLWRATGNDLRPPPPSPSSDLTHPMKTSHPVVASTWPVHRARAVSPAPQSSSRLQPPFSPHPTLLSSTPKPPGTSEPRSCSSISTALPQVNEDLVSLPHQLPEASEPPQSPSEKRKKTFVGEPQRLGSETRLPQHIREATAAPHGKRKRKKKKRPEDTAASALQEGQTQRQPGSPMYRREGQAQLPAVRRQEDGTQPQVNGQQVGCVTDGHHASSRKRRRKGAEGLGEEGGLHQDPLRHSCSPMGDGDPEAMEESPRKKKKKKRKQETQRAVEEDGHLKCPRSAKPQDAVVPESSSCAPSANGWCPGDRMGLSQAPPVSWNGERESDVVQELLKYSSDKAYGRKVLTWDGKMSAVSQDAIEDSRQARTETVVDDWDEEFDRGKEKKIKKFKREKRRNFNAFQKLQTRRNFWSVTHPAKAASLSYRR
Method in brief: as §1

USP38 = biological target: T2, USP38 (UniProt Q8NB14)
T2 sequence (whole entry): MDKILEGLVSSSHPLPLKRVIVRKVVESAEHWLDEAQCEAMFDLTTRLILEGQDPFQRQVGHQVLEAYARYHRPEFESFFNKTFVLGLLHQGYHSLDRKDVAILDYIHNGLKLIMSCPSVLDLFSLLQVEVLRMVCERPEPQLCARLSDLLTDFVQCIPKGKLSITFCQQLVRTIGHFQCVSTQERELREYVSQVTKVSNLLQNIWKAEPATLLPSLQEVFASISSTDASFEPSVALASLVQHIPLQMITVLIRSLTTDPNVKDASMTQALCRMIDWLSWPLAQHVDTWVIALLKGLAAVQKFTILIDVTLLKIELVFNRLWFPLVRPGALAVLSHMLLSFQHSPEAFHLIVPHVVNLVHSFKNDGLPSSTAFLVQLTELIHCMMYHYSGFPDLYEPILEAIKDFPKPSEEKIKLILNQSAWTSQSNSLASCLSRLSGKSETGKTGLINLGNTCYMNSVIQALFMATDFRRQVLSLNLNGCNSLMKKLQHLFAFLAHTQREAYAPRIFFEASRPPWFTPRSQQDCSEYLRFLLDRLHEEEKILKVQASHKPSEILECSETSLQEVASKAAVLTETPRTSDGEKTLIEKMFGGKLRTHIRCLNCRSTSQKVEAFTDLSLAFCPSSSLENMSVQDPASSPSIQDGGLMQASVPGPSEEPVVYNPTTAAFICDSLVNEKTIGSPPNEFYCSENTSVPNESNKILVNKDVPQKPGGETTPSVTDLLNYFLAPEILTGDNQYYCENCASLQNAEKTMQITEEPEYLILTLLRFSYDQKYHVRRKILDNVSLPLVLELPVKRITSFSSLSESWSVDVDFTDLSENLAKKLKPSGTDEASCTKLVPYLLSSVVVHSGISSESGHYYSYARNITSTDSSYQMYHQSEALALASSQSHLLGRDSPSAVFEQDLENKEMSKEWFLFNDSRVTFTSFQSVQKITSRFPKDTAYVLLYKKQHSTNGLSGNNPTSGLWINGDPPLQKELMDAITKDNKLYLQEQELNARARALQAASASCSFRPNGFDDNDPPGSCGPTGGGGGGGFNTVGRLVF
Method in brief: as §1

USP39 = biological target: T3, USP39 (UniProt Q53GS9)
T3 sequence (whole entry): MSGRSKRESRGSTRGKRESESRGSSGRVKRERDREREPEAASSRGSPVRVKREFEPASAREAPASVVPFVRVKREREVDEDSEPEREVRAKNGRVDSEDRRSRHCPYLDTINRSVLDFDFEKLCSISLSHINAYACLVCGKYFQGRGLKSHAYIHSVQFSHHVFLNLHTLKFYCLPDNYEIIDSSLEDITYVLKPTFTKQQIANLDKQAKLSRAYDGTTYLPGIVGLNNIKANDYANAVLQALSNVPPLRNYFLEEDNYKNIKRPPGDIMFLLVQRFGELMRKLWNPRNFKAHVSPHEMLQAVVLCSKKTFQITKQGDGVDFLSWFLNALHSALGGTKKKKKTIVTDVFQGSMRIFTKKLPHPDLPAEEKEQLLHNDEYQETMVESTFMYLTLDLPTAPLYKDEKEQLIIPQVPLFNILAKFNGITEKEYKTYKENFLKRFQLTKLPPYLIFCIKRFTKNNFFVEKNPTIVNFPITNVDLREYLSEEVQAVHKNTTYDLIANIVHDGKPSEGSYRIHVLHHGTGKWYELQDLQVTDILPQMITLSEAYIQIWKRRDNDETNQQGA
Method in brief: as §1

USP4 = biological target: T4, USP4 (UniProt Q13107)
T4 sequence (whole entry): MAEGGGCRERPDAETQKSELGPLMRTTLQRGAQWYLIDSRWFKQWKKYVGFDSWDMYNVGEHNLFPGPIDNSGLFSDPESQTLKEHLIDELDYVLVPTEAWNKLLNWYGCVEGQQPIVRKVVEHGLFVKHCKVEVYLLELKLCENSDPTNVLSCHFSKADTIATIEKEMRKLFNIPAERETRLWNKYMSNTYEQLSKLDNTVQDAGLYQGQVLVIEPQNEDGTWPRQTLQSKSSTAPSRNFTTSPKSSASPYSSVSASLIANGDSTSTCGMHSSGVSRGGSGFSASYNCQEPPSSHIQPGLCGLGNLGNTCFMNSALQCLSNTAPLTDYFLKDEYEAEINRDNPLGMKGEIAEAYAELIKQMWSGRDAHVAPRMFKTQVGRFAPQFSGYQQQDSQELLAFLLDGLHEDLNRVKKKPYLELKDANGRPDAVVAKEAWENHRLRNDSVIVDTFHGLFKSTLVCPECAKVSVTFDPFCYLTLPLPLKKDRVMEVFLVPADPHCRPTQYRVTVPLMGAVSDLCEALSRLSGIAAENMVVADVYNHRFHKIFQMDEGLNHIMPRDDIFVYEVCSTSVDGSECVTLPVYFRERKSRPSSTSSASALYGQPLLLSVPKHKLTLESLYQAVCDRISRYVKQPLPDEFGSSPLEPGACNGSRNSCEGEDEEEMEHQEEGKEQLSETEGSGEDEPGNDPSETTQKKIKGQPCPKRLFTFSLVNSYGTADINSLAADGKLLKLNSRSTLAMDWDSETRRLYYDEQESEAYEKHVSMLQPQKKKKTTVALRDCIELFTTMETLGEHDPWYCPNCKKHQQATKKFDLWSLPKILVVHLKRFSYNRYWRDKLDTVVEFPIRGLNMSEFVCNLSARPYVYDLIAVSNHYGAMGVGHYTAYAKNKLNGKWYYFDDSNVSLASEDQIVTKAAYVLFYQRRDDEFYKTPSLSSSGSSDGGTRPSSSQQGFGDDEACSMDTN
Method in brief: as §1

Measured: log2 ratio of Biotin-Ahx-Ub-VS probe labelling

Cc1ccn2cc(CNC(=O)CCl)nc2c1.Cl
inactive: USP34 -0.192 | USP36 -0.029 | USP38 -0.0421 | USP39 0.0111 | USP4 0.0609
